Hits are enriched below; roughly 0.95% of the tested compounds scored in any of these assays.
A647 fluor: compound autofluorescence in A647 spectral region. 59,000 tested, under 10 active. Compound fluorescence, A647 channel (570/671 nm), Tris buffer. max dye-equivalent concentration, M;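 note: values scaled relative to a standard on each plate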
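Compound fluorescence was measured in 100 mM Tris buffer, pH 8.0, after 15 min at room temperature, using 570 nm excitation and 671 nm emission filters. Signal was normalized to a per-plate Alexa 647 standard curve and expressed as dye-equivalent concentration at each compound concentration.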
Fluorescein autfl: compound autofluorescence in fluorescein spectral region. actives 0.91% (n = 59,000). AID 593. max fluorescein-equivalent concentration, M. Compound autofluorescence, 480/540 nm, fluorescein-equivalent; active compounds read high; in the data active = max fluorescein-equivalent concentration above about 10 nM; inconclusive = between about 1.1 nM and that limit
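Tris 100 mM pH 8.0; 15 min RT; CCD read, ex 480/em 540 nm. Output: fluorescein-equivalent concentration per compound concentration, from six-point dye series on each plate.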
Resorufin autofl: compound fluoresces in the resorufin spectral region; AID 588; Compound fluorescence, resorufin region 547/598 nm, buffer; active compounds read high; actives 0.04% (n = 59,000); max dye-equivalent concentration, M
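Dye-equivalent concentration values derive from comparing each well's 547/598 nm fluorescence against resorufin standards included on every plate. Incubation was 15 min at room temperature in 100 mM Tris, pH 8.0.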
A488 autofl: A488 region autofluorescence; actives 0.1% (n = 59,000); max dye equivalency, M; compound autofluorescence, A488 spectral region, dye equivalency; Compound Type: qHTS ECL - MLSMR
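Intrinsic compound fluorescence is measured in 100 mM Tris buffer at pH 8.0 following 15 min incubation at room temperature. Intensities at 480 nm excitation/540 nm emission are calibrated to an on-plate A488 concentration series, giving dye-equivalent concentrations.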
Rhodamine fluor: rhodamine region autofluorescence; Rhodamine-region fluorescence, 547/598 nm, Tris buffer; active compounds read high; max dye-equivalent concentration, M; AID 594; actives 0.05% (n = 59,000); in the data active = max dye-equivalent concentration above about 11 nM; inconclusive = between about 1.1 nM and that limit
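Intrinsic compound fluorescence, ex 547 / em 598 nm, CCD imager. Tris 100 mM pH 8.0; 15 min RT. Output = rhodamine dye-equivalent concentration at each compound concentration.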
Texas Red fluor: compounds fluorescent in Texas Red spectral region; Compound fluorescence, Texas Red channel, 547/618 nm; active compounds read high; max dye-equivalent concentration, M; actives 0.06% (n = 59,000); in the data active = max dye-equivalent concentration above about 10 nM; inconclusive = between about 1.1 nM and that limit
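Texas Red-region profiling: compounds in 100 mM Tris pH 8.0 were read at 547/618 nm after 15 min at room temperature. Intensities were normalized against a six-point Texas Red standard series to give dye-equivalent concentration.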
Starred values were filed as active, the others as inactive; i = inactive; ? = inconclusive; ! = repeats disagree. Unless noted, the rule behind the calls is not given here.

SMILES | A647 fluor | Fluorescein autfl | Resorufin autofl | A488 autofl | Rhodamine fluor | Texas Red fluor
CCN1CC=C2C(C#N)=C(N)C(C#N)(C#N)C(c3cc(Cl)ccc3Cl)C2C1 (configuration not stated) | 5.2e-08 | 2.4e-08M* | i | i | i | i
CS(=O)(=O)Nc1cccc(-c2ccc3ncnc(N4CCNCC4)c3c2)c1 | 3.5e-08 | ? | i | i | i | i
CC1=C(C#N)C(=O)OC(C)(C)C1 | 1e-09 | 5e-08M* | i | ? | i | i
O=C(O)[C@@H]1CCCN1Cc1cc2ccccc2c2ccccc12 | 5.7e-08 | ? | i | i | i | i
CCOC(=O)c1sc(NC(=O)CSc2n[nH]c(-c3ccccc3)n2)c(C#N)c1C | 1.2e-08 | ? | i | i | i | i
N=c1c(C(=O)NCc2ccco2)cc2c(=O)n3ccccc3nc2n1Cc1ccccc1 | 3.4e-08 | 1.9e-08M* | i | i | i | i
Cn1c(CN2CCOCC2)c(C#N)c2ccccc21 | 1e-09 | ? | i | i | i | i
N#CC1=C(N)C(C#N)(C#N)[C@H](c2ccoc2)[C@H]2CN(Cc3ccccc3)CC=C12 | 2.2e-09 | 3.5e-08M* | i | ? | i | ?
O=[N+]([O-])c1ccc2ncccc2c1CCc1c([N+](=O)[O-])ccc2ncccc12 | 1e-09 | 1.1e-08M* | i | i | i | i
Clc1ccc(CN2CCCN(Cc3ccc(Cl)cc3)C2c2cc3ccccc3c3ccccc23)cc1 | 3.5e-09 | 1.2e-08M* | i | i | i | i
c1cncc(-c2cncnc2NC2CCNCC2)c1 | 3.7e-08 | 1.4e-08M* | i | i | i | i
CC1C2C(c3ccccc3)N(C)C(=O)N(C)C2N(C)C(=O)N1C (configuration not stated) | 2.5e-09 | 1.5e-08M* | i | i | i | i
COc1ccc(-n2c(=O)c(CCc3ccccc3)nc3cnc(N4CCN(C)CC4)nc32)cc1 | 1e-09 | 1.2e-08M* | i | i | i | i
N=c1c(C(=O)NCc2ccco2)cc2c(=O)n3ccccc3nc2n1Cc1ccc(Cl)cc1 | 3.2e-09 | ? | i | i | i | ?
O=C(c1cccc(F)c1)N1CCC2(CC1)CN(Cc1ccccc1)C2 | 5.3e-09 | i | i | i | i | i
C[C@@H]1O[C@H](O[C@@H]2[C@@H](Oc3cc(O)c4c(c3)O[C@H](c3ccc(O)cc3)CC4=O)O[C@@H](CO)[C@@H](O)[C@H]2O)[C@@H](O)[C@H](O)[C@@H]1O | 3e-08 | ? | i | i | i | i
O=C(NC1CCCC1)c1cnn2c(C(F)(F)F)cc(-c3ccc4c(c3)OCO4)nc12 | 1e-09 | 4.6e-08M* | i | ? | i | i
Cc1cc(OCC(=O)NCCN2CCOCC2)ccc1Br | 2.6e-08 | 2.3e-08M* | i | i | i | i
O=C(O)CCc1nc(-c2ccccc2-n2cccc2)no1 | 1e-09 | i | i | i | i | i
O=C(NC1CCCC1)C(c1ccsc1)N(Cc1ccco1)C(=O)Cc1cccs1 (configuration not stated) | 5.8e-08 | 1.1e-08M* | i | i | i | i
Cc1ccc(/C=C/C2=Cc3c(sc(NC(=O)CSc4n[nH]c(N)n4)c3C#N)C(C)(C)C2)o1 | 3.9e-08 | 1.2e-07M* | 2.4e-08M* | ? | 2.8e-08M* | 5.9e-08M*
c1ccc(Cn2nnc3c(NCCN4CCOCC4)ncnc32)cc1 | 1.8e-08 | i | i | i | i | i
COc1ccc(C2C=C(c3ccc(C)cc3)Nc3ncnn32)cc1 (configuration not stated) | 1.8e-09 | 1.1e-08M* | i | i | i | i
COc1cccc(C2=CC(c3ccccc3)n3ncnc3N2)c1 (configuration not stated) | 6.1e-09 | ? | i | i | i | i
N#CC1=C(N)OC2=C(CCC/C2=C/c2ccoc2)C1c1ccoc1 (configuration not stated) | 5.2e-09 | 1.4e-08M* | i | i | i | ?
SMILES | A647 fluor | Fluorescein autfl | Resorufin autofl | A488 autofl | Rhodamine fluor | Texas Red fluor
CCN[C@@H]1C[C@H](N)[C@H](O[C@H]2OC(CN)=CC[C@H]2N)[C@@H](O)[C@H]1O[C@H]1OC[C@@](C)(O)[C@@H](NC)[C@@H]1O | 1e-09 | 2.4e-08M* | i | i | i | i
CCOC(=O)C1CCN(c2nc3ccccc3nc2C(C#N)C(=O)OC(C)C)CC1 (configuration not stated) | 6.6e-09 | 1.3e-08M* | i | i | i | i
COc1ccccc1-c1ccc2ncnc(NCCN3CCOCC3)c2c1 | 3.3e-08 | ? | i | i | i | i
CCCCCCOC(=O)C(C#N)c1nc2ccccc2nc1N1CCOCC1 (configuration not stated) | 3.6e-09 | ? | i | i | i | i
C=CCn1c(=O)/c(=C/c2ccc(C)o2)s/c1=C(/C#N)C(=O)c1ccccc1 | 2.2e-08 | 9.9e-08M* | i | ? | i | i
CC(=O)Nc1ccc(S(=O)(=O)Nc2nc3ccccc3nc2Sc2nncn2C)cc1 | 4.6e-09 | 1.4e-08M* | i | i | i | i
C[C@@]12CC[C@@H]3[C@H](CCC4=CC(=O)CC[C@]43C)[C@@H]1CC[C@@H]2C(=O)Cn1cnc2c(=S)nc[nH]c21 | 1e-09 | i | i | i | i | i
C=CCNc1nc(N)c(C(=O)Nc2cc(C)on2)s1 | 1e-09 | i | i | i | i | i
CC(C)c1ccc2c(c1)CC[C@@H]1[C@@](C)(CN)CCC[C@@]21C | 1e-09 | 1.2e-08M* | i | i | i | i
CCOC(=O)C1CCCN(c2nc3ccccc3nc2C(C#N)C(=O)OC(C)C)C1 (configuration not stated) | 2.5e-08 | 2.3e-07M* | i | 1.4e-08M* | i | i
COC(=O)CC[C@@H](C)[C@H]1CC[C@H]2[C@H]3CC[C@H]4C[C@@H]5CC[C@@]4(C)C3(O5)[C@@H](Br)[C@@H](Br)[C@@]12C | 1e-09 | i | i | i | i | i
CCc1nnc(NC(=O)C2CCCN(c3nc4ccccc4s3)C2)s1 (configuration not stated) | 3.8e-08 | ? | i | i | i | i
COc1ccc(-c2nc3cnc(Nc4cccc(OC)c4)nc3n(C[C@H]3CCCO3)c2=O)cc1 | 1e-09 | ? | i | i | i | i
CCO[C@H]1O[C@@H]([C@H](COCc2ccccc2)OCc2ccccc2)[C@@H](OCc2ccccc2)[C@H]1O | 2.8e-08 | ? | i | i | i | i
CCCCCCNC(=O)C(C#N)c1nc2ccccc2nc1N1CCOCC1 (configuration not stated) | 1.5e-09 | 4.1e-07M* | i | 3e-08M* | i | i
O=C1NC(=O)C(c2ccccc2)(c2ccccc2)N1 | 1e-09 | ? | i | i | i | i
Cc1cc(C)n(C(=O)COc2c(C)cccc2C)n1 | 3.9e-08 | ? | i | i | i | i
CN(C)c1ccc(/C=c2\sc3n(c2=O)CCCN=3)cc1 | 1e-09 | 1.5e-08M* | i | i | i | i
CC(=O)N1CC=C2C(C#N)=C(N)C(C#N)(C#N)C(C)C2C1 (configuration not stated) | 1e-09 | ? | i | i | i | i
